HT1080-NT tox = kills 2HG-producing HT-1080-NT fibrosarcoma cells; Potency, µM (highest dose often 46.1 µM), for the others: at the top dose activity, negative = less viability, actives largely listed as cytotoxic; AID 686970; actives 1.6% (n = 360,000); HT-1080-NT fibrosarcoma viability, CellTiter-Glo ATP luminescence, 48 h;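 note: NT is the 2HG producing partner of a matched IDH1 knockdown line; potency is the fitted concentration of half-maximal effect; 0% = DMSO-treated cells and -100% = media-only wells without cells; nearly all actives have a fitted effect of over 55% in size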
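Luminescent CellTiter-Glo readout after 48 hours of compound exposure at 37 degrees C defined viability of HT-1080-NT cells. Activity was normalized to DMSO wells and cell-free media wells; concentration-response curves were fitted and assigned curve classes.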
HT1080 IDH1KD tx = HT-1080 IDH1 knockdown cell toxicity (counter line). Potency, µM (top dose mostly 46.1 µM), without a hit: at the top dose activity, negative = toxicity, hits mostly cytotoxic. HT-1080 IDH1 knockdown viability, ATP luminescence, 48 h. actives 2% (n = 360,000);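 note: potency is the fitted concentration of half-maximal effect; 0% = DMSO wells and -100% = cell-free medium wells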
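IDH1KD HT-1080 cells, 750/well, RPMI + 5% FBS; compound pinned after 2 h settling; 48 h, 37 °C; CellTiter-Glo luminescence; % activity normalised to DMSO and no-cell wells; curves fitted, classed by r2 and efficacy.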
IL-1B inflam inh = inflammasome signaling inhibition, IL-1 beta readout | THP-1 LPS/ATP IL-1B secretion, AlphaLISA, 16 h; hits give low values | activity change, % at 57.5 µM | actives 4.7% (n = 360,000) | AID 743279; in the data active = activity change below about -50%; inconclusive = mostly about -30% to -49%
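THP-1 cells pretreated 1 hr with compounds (up to 57.5 uM final), then stimulated with LPS (250 ng/mL final) plus ATP (1.25 mM final); secreted IL-1B measured by AlphaLISA after 16 hr, decreased signal indicating inhibition.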
DT40 TDP1 no CPT = qHTS for Inhibitors of human tyrosyl-DNA phosphodiesterase 1 (TDP1): qHTS in cells in absence of CPT; DT40 Tdp1-/- hTDP1 cells, no CPT, ATP luminescence, 48 h; Potency, µM (titrated, usually from 46.2 µM), for inactives: at the highest dose activity change, negative = growth inhibition, usual class: inhibitors; actives 15% (n = 420,000); AID 686978, 2013; note: potency is the fitted concentration of half-maximal effect; nearly all actives have a fitted effect of over 55% in size
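Readout: luminescence from CellTiter-Glo after 30 min in the dark at RT. Cells: DT40 Tdp1-/- with stable hTDP1, 400/well. Exposure: compounds alone, ≥48 hr, 37 °C.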
DT40 TDP1 CPT = DT40-hTDP1 cell growth loss with CPT; chicken DT40 Tdp1-/-;hTDP1 cells + 20 nM CPT, ATP luminescence, 48 h; AID 686979; Potency, µM (titrated, usually from 46.2 µM), without a hit: top-dose activity change, negative = growth inhibition, actives largely listed as inhibitors; actives 12% (n = 420,000); note: potency is the fitted concentration of half-maximal effect; nearly all actives have a fitted effect of over 55% in size
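Chicken DT40 Tdp1-/- cells complemented with human TDP1, 400 cells/well, exposed to compounds plus 20 nM camptothecin for at least 48 h at 37 C; viability read as ATP content by CellTiter-Glo luminescence.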
Starred values were filed as active, the others as inactive; ! = not active in a repeat. This is a sample that favours compounds with a hit; in the whole collection about 19% have one here. Unless noted, calls come from the whole dose curve; as a rule, active = well fitted curve in the direction sought with a large enough effect; inconclusive = small, poorly fitted or top-dose-only effect, or another doubt; inactive = no such curve, though single readings can be large; an effect the other way counts as inactive or inconclusive. Unless noted, % is set by controls: 0 for no effect and ±100 for the full control effect.

O=C(CSc1ncnc2c1nnn2Cc1ccccc1F)NCC1CCCO1 (stereo not drawn) was read as HT1080-NT tox -17%, HT1080 IDH1KD tx inconclusive, IL-1B inflam inh -90*, DT40 TDP1 no CPT -25% and DT40 TDP1 CPT inconclusive.
For CNC(=O)[C@H]1O[C@@H](n2cnc3c(N)ncnc32)[C@H](O)[C@@H]1O the results were DT40 TDP1 no CPT -11% and DT40 TDP1 CPT -1%.
CCCOC(=O)c1ccc(-c2ccc(C=O)o2)cc1 was read as HT1080-NT tox 0%, HT1080 IDH1KD tx -2%, IL-1B inflam inh -5, DT40 TDP1 no CPT inconclusive and DT40 TDP1 CPT -24%.
For COc1ccc(S(=O)(=O)N2CCCCCC2)cc1N(C)S(=O)(=O)c1ccccc1 the results were HT1080-NT tox 7%, HT1080 IDH1KD tx -1%, IL-1B inflam inh -4, DT40 TDP1 no CPT 23µM* and DT40 TDP1 CPT inconclusive.
For O=C(NCCO)c1cccc(-c2cnc3cccnn23)c1 the results were HT1080-NT tox 20%, HT1080 IDH1KD tx 23%, IL-1B inflam inh -16, DT40 TDP1 no CPT inconclusive and DT40 TDP1 CPT inconclusive.
`COc1ccc(OC)c(S(=O)(=O)N2CCC(C(=O)N3CCCC3)CC2)c1` gave HT1080-NT tox 7%, HT1080 IDH1KD tx -7%, IL-1B inflam inh -14, DT40 TDP1 no CPT 14% and DT40 TDP1 CPT 10%.
`CC(C)NC(=O)C1CCCN(S(=O)(=O)c2cccs2)C1` (stereo not drawn) gave HT1080-NT tox 12%, HT1080 IDH1KD tx 9%, IL-1B inflam inh -4, DT40 TDP1 no CPT -4% and DT40 TDP1 CPT 9%.
`CC1CC(=O)N(CC(=O)N2CCCC2)c2ccccc2S1` (stereo not drawn) gave HT1080-NT tox 12%, HT1080 IDH1KD tx -19%, IL-1B inflam inh 10, DT40 TDP1 no CPT -4% and DT40 TDP1 CPT -6%.
COCCNC(=O)c1ccc(-c2cn[nH]c2)c2ccoc12 was read as HT1080-NT tox -1%, HT1080 IDH1KD tx -2%, IL-1B inflam inh 3, DT40 TDP1 no CPT -3% and DT40 TDP1 CPT inconclusive.
CCOC(=O)N/N=C/c1ccc(N(CC)CC)cc1O was read as HT1080-NT tox inconclusive, HT1080 IDH1KD tx 9.2µM*, IL-1B inflam inh 8, DT40 TDP1 no CPT 5.8µM* and DT40 TDP1 CPT 8.2µM*.
COc1ccccc1C(=O)Nc1ccc2c(c1)nc(CN1CCCCC1)n2C was read as HT1080-NT tox 15%, HT1080 IDH1KD tx 16%, IL-1B inflam inh -16, DT40 TDP1 no CPT 23µM*! and DT40 TDP1 CPT inconclusive.
For Cc1nnc(SCC(=O)Nc2ncc3c(n2)CC(c2ccccc2)CC3=O)s1 (stereo not drawn) the results were HT1080-NT tox -6%, HT1080 IDH1KD tx -3%, IL-1B inflam inh -6, DT40 TDP1 no CPT -14% and DT40 TDP1 CPT inconclusive.
Cc1ccc(Cc2c(-c3ccc(C#N)cc3)nc3ccc(Br)cn23)cc1 was read as HT1080-NT tox -14%, HT1080 IDH1KD tx -5%, IL-1B inflam inh -9, DT40 TDP1 no CPT inconclusive and DT40 TDP1 CPT 21µM*.
Screening O=C(c1ccc(COCC(F)(F)F)o1)N1CCCC1 returned HT1080-NT tox 1%, HT1080 IDH1KD tx -4%, IL-1B inflam inh -6, DT40 TDP1 no CPT -1% and DT40 TDP1 CPT 2%.
c1ccc(-c2ccc(N3CC[C@@]4(CCCNC4)C3)cc2)cc1 was read as DT40 TDP1 no CPT 21µM* and DT40 TDP1 CPT 18µM*.
CCCNC(=O)C1(C)CCN(Cc2ccc(OC)c3ccccc23)C1 (stereo not drawn) was read as HT1080-NT tox -15%, HT1080 IDH1KD tx -9%, IL-1B inflam inh -20, DT40 TDP1 no CPT 21µM* and DT40 TDP1 CPT inconclusive.
For CC1(C)CC(NC(=O)C2CCN(S(=O)(=O)c3ccc(Cl)c(C(F)(F)F)c3)CC2)CC(C)(C)N1 the results were HT1080-NT tox -6%, HT1080 IDH1KD tx -14%, IL-1B inflam inh inconclusive, DT40 TDP1 no CPT inconclusive and DT40 TDP1 CPT inconclusive.
For CN(C)c1ncc2nc(-c3ccccc3)c(=O)n(C)c2n1 the results were DT40 TDP1 no CPT 3% and DT40 TDP1 CPT -8%.

Screening data as filed in PubChem BioAssay.
